ATXN2 expr inh: Primary qHTS for Inhibitors of ATXN expression. HEK-293 ATXN2-luciferase reporter, luminescence, 24 h. Potency, µM (titrated, usually from 57 µM), for inactives: at the highest dose activity change, negative = inhibition, most hits filed as inhibitors. 360,000 compounds, 0.72% hits. AID 1745845, 2022; further: on the % scale 0 is the no-effect control and ±100 the full control effect; nearly all actives have a fitted effect of over 55% in size
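ATXN2-luciferase reporter cells (luciferase flanked by upstream and downstream ATXN2 gene portions) were treated 24 h at 37 °C with compounds at up to 57 uM. SteadyGlo luminescence gave expression; GF-AFC fluorescence gave viability.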
ATXN viability: Viability Counterscreen for Primary qHTS for Inhibitors of ATXN expression; Potency, µM (top dose mostly 56.7 µM), actives largely listed as cytotoxic; 400,000 compounds, 0.49% hits; S2 cells (HEK-293 line with an ATXN2-luciferase reporter) viability, CellTiter-Fluor protease fluorescence, 24 h; further: nearly all actives have a fitted effect of over 40% in size
KB-V1 cytotox: qHTS assay for MDR1-selective chemotherapeutics: Primary screen using the drug-selected MDR subline cells KB-V1; KB-V1 MDR cells viability, CellTiter-Glo, 72 h; 400,000 compounds, 3.4% hits; Potency, µM (top dose mostly 46.1 µM), usual class: cytotoxic; further: on the % scale 0 is the no-effect control and ±100 the full control effect; nearly all actives have a fitted effect of over 60% in size
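Potencies derive from concentration-effect curves fitted to normalized luminescence (CellTiter-Glo) of KB-V1 cells treated for 72 h at 37 degrees C in phenol-red-free DMEM containing 10% FBS.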
KB-3-1 cytotox: qHTS assay for MDR1-selective chemotherapeutics: Primary screen using the parental adenocarcinoma cell KB-3-1; AID 1347075, 2019; KB-3-1 viability, CellTiter-Glo ATP luminescence, 72 h; 400,000 compounds, 1.4% hits; Potency, µM (doses to about 46.1 µM), actives largely listed as cytotoxic; further: on the % scale 0 is the no-effect control and ±100 the full control effect; nearly all actives have a fitted effect of over 60% in size
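Screening of KB-3-1 cells (DMEM, 10% FBS, phenol-red free) ran from lowest to highest compound concentration; after 72 h at 37 °C viability was read luminescently and curves fitted.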
HT1080 IDH1KD tx: qHTS for induction of synthetic lethality in tumor cells producing 2HG: qHTS for the HT-1080-IDH1KD cell line; HT-1080 IDH1 knockdown viability, ATP luminescence, 48 h; Potency, µM (top dose mostly 46.1 µM), inactives show top-dose activity, negative = toxicity, usual class: cytotoxic; 360,000 compounds, 2% hits; AID 686971, 2013;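 further: 0% = DMSO wells and -100% = cell-free medium wells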
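HT-1080-IDH1KD cells (IDH1 knocked down), 750/well in RPMI with 5% FBS, treated with compound 48 h at 37 degrees C. Viability by CellTiter-Glo luminescence, normalised to DMSO and no-cell wells; concentration-response curves classed.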
HT1080-NT tox: qHTS for induction of synthetic lethality in tumor cells producing 2HG: qHTS for the HT-1080-NT fibrosarcoma cell line; HT-1080-NT fibrosarcoma viability, CellTiter-Glo ATP luminescence, 48 h; Potency, µM (doses to about 46.1 µM), without a hit: at the highest dose activity, negative = less viability, most hits filed as cytotoxic; 360,000 compounds, 1.6% hits; AID 686970, 2013;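 further: NT is the 2HG producing partner of a matched IDH1 knockdown line; 0% = DMSO-treated cells and -100% = media-only wells without cells; nearly all actives have a fitted effect of over 55% in size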
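Viability of the 2HG-overproducing fibrosarcoma line after 48 hours of compound exposure at 37 degrees C was determined by luminescence with CellTiter-Glo, and concentration-effect curves were then fitted and categorized.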
The depositor's hits bear a star; i = inactive; ? = inconclusive; / = no result given; ! = a repeat was not active; [ ] = remark or other dose. A selection: hits, their analogues and other compounds. The true share with any hit is near 6.2%. The call rests on the fitted dose curve; in most records, active means well fitted curve in the direction sought with a large enough effect; inconclusive means small, poorly fitted or top-dose-only effect, or another doubt; inactive means no such curve, though single readings can be large; an effect the other way counts as inactive or inconclusive. Potency means the concentration at half of the fitted maximal effect.

SMILES	ATXN2 expr inh	ATXN viability	KB-V1 cytotox	KB-3-1 cytotox	HT1080 IDH1KD tx	HT1080-NT tox
Cc1noc(-c2ccc(N3CCC(C)CC3)c([N+](=O)[O-])c2)n1	46.8%	i	i	i	/	/
CC1(C)NC(=O)N(CCCCOc2ccc3ccccc3c2Cl)C1=O	73.4%	i	20.6µM*	?	10µM*	?
COc1cc(/C=N/Nc2nc(Nc3ccccc3)nc(-n3nc(C)cc3C)n2)cc(OC)c1OC	-20.9%	?	7.31µM*	?	14.6µM*	?
CCC(=O)NC(=S)Nc1c(C)cc(Br)cc1C	-4.5%	i	i	i	-19.6%	-13.9%
CC(C)(C)NC(=O)COC(=O)c1c2c(nc3ccccc13)CCC2	-8.8%	?	?	i	-17.0%	-15.0%
CCc1ccc(/C=C2\SC(=S)N(CCCC(=O)Nc3ccccc3C(=O)O)C2=O)cc1	-31.1%	i	?	i	?	0.2%
CCOc1ccc(C(C#N)N2CCOCC2)cc1OC (centres undefined)	-1.9%	i	i	i	3.0%	3.7%
COc1ccc(Cl)cc1NC(=O)CN(C)C1CCCCC1	-6.9%	i	?	i	-7.9%	-12.0%
Cc1cc(C)c2nc(NNC(=O)c3ccc(S(=O)(=O)N4CC(C)CC(C)C4)cc3)sc2c1 (centres undefined)	?	i	i	i	11.6µM*	?
COc1ccc(Cl)cc1-c1cc2c(c(OC)c1)OCCN(Cc1cccn1-c1nccs1)C2	/	i	/	/	/	/
Cc1ccc2[nH]c3c(c2c1)CN(C(=O)CN1CCN(c2cccc(C)c2C)CC1)CC3	?	i	20.6µM*	?	18.4µM*	?
Cc1ccc(/C=N/NC(=O)CSc2nc3ccccc3n2C)s1	6.2%	i	14.6µM*	i	-7.7%	1.1%
CCOc1ccccc1CNC(=O)Cc1ccc(NC(=O)N2CCCCc3ccccc32)cc1	-11.6%	i	i	i	/	/
CC(=O)Nc1ccc(NC(=O)/C=C/c2ccc3c(c2)OCO3)cc1	-2.9%	/	i	i	-18.9%	?
Cc1cc(C)c2c(n1)NCCC2	/	/	i	i	/	/
CCc1ccccc1Nc1nc(N)nc(COC(=O)c2cccn2C)n1	49.2%	i	14.6µM*	i	6.31µM*	?
CC(C)(C)OC(=O)N1CCC(c2c(C(=O)N3CCN(c4ccccc4)CC3)cnn2-c2ccccc2)CC1	/	/	i	i	/	/
O=C(NCc1ccccc1)C1=C[C@@H](c2csc3ccccc23)C[C@@H](OCCCCO)O1	5.62µM*	?	?	5.8µM*	?	-27.6%
CCCn1c(NC(=O)C2CCN(S(=O)(=O)c3cccs3)CC2)nc2ccccc21	-35.9%	i	?	23.1µM*	?	?
Cc1ccc(NS(=O)(=O)c2cc3c(cc2F)NC(=O)CC3)cc1Cl	/	/	i	?	/	/
COc1ccccc1N1CCN(C(=O)C2CCCN(S(=O)(=O)c3ccc4c(c3)CCCN4C(C)=O)C2)CC1 (centres undefined)	17.8µM*!	?	i	?	-5.8%	-10.6%
CSc1ccc(/C=C2\C=Cc3ccccc32)cc1	/	/	i	i	/	/
CN(C(=O)c1cccc(C(F)(F)F)c1)C1CCCc2ccccc21 (centres undefined)	-17.3%	i	i	i	-25.9%	-25.7%
COCCNC(=O)c1[nH]c2cc(C)ccc2c1Sc1ccc(Cl)cc1	-1.8%	?	i	i	/	/
CCOc1ccc(/C=C2\SC(=S)N(CCCC(=O)NCCCN3CCOCC3)C2=O)cc1	8.91µM*	?	i	i	16.4µM*	?
SMILES	ATXN2 expr inh	ATXN viability	KB-V1 cytotox	KB-3-1 cytotox	HT1080 IDH1KD tx	HT1080-NT tox
O=C(NC1CCCCCC1)C1c2ccccc2C(=O)N1Cc1cccs1 (centres undefined)	-2.8%	i	?	i	-0.1%	5.2%
CCCCNC(=O)C(C#N)c1nc2ccccc2nc1N1CCN(Cc2ccc3c(c2)OCO3)CC1 (centres undefined)	4.9%	i	i	i	9.8%	8.2%
Cc1occc1C(=O)N/N=C/c1c(O)ccc2ccccc12	?	i	?	6.51µM*	6.51µM*	?
O=S(=O)(c1ccccc1F)N1CCN(Cc2cc3c(cc2Br)OCCO3)CC1	-16.2%	i	20.6µM*	i	1.6%	6.8%
COc1ccc(C(=O)c2cnc3ccc(C)cc3c2S(=O)(=O)c2ccccc2)cc1	?	?	?	i	/	/
Cc1ccc(C)c(S(=O)(=O)C(C#N)c2nc3ccccc3nc2N2CCOCC2)c1 (centres undefined)	-11.9%	i	11.6µM*	?	-9.9%	-11.2%
Cc1cccc(CNCCn2cc(C(=O)Nc3ccccc3)nn2)c1	/	i	/	/	/	/
Cc1cc(N2CCN(C)CC2)ccc1NC(=O)c1c2c(nc3ccccc13)CCN(Cc1ccccc1)C2	-28.7%[11.3 µM]	?	?	i	4.61µM*	5.8µM*
COc1cc2nc3n(c(=O)c2cc1OC)-c1cc2ccccc2cc1C(=O)NC3Cc1ccccc1 (centres undefined)	-3.9%	?	i	i	-22.9%	-18.6%
Oc1ccc(NC(=S)N=Nc2c(O)[nH]c3ccccc23)cc1	-15.6%[11.3 µM]	?	i	i	-17.9%	-7.3%
CCOc1ccc(S(=O)(=O)NCCC(=O)N2CC=C(c3ccccc3)CC2)cc1	?	i	?	13µM*	-4.2%	-0.7%[9.24 µM]
CCOc1ccc(C(=O)C(CN2CCOCC2)c2ccccc2)cc1 (centres undefined)	28.2µM*	/	?	?	9.2µM*	-9.5%

Bioassay records deposited in PubChem by National Center for Advancing Translational Sciences (NCATS).
